Here are results for 40 compounds from PubChem BioAssay (NCATS).

The structures appear in SMILES notation. Records with an inconclusive call do not appear. Entries that show only a call come without a potency. Values without a mark were called inactive. Active and inactive are the calls of the source. Calls follow the shape of the dose curve; as a rule, active = well fitted curve in the direction sought with a large enough effect; inconclusive = small, poorly fitted or top-dose-only effect, or another doubt; inactive = no such curve, though single readings can be large; an effect the other way counts as inactive or inconclusive. *1 amine or outer side, *2 acyl side, *3 side chain or, on linkers, in order; H or OH if unused. Where a SMILES comes first, the peptide text is derived from it. Bridges are numbered along the chain shown (N, C = ends). [ ]: non-standard residue; d: D form. The star is where a group is joined. ξ: configuration not given here. ΔAla(3-NHCONH2) = NC(=O)NC=C(N)C(=O)O; X2 = NC1=NCCC(C(N[*:1])C(=O)[*:2])N1; ξβ3hOrn = NCCCC(N)CC(=O)*; Dap = NC[CH](N)C(=O)O
Also: nearly all actives have a fitted effect of over 40% in size.
Potency is read from the fitted curve at half-maximal effect.

Cytochrome P450 3A7 (Homo sapiens), sequence (P24462 whole entry, looked up): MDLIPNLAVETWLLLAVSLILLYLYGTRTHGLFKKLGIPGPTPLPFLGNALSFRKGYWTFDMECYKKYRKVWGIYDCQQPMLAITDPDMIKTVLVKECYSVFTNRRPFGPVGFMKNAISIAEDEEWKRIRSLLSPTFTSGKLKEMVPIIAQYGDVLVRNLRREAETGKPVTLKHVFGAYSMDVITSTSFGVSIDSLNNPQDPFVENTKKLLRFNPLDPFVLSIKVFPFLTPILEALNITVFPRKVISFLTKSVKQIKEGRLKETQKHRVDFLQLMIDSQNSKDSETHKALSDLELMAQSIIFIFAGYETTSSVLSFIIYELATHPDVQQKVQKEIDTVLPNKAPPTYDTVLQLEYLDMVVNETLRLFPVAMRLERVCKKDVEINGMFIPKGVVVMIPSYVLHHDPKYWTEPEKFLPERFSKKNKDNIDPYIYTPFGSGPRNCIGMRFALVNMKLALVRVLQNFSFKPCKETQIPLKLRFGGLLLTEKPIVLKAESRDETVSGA

One experiment deals with Cytochrome P450 3A7 (Homo sapiens) (UniProt P24462). The experiment is described as follows: Cytochrome P450 family 3 subfamily A member 7 (CYP3A7) small molecule antagonists: luciferase biochemical qHTS assay (AID 1963596). The conditions noted are these: P450-Glo CYP3A7 enzyme luminescence, 1 h; series mostly up to 57.4 µM. Summed up:
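Luminescence read-out (relative luminescence units) after 20 min with detection reagent, which stops the reaction. Enzyme, proluciferin substrate and compound preincubated 10 min, RT; NADPH regeneration system then started 1 h reaction. Ketoconazole as positive control.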
(In general: In qHTS, concentration-response curves come from the screen itself.)
Take `N[C@H]1C(O)O[C@H](CO)[C@@H](O)[C@@H]1O` (stereo not given in full): the Potency result was “inactive”.
With `O=C(O)CN(CCN(CC(=O)O)CC(=O)O)CCN(CC(=O)O)CC(=O)O`, the Potency entry is “inactive”.
Take `CCS(=O)(=O)c1ccc(OC)c(C(=O)OC)c1`: the Potency entry is “inactive”.
Regarding `Cc1cn([C@H]2C[C@H](F)[C@@H](CO)O2)c(=O)[nH]c1=O`, the Potency entry is “inactive”.
With `CCOC(=O)c1ccc(NC(=O)CN2CCCCC2)cc1`, the Potency entry was “inactive”.
Still for that read-out and setting: as for `CC(=O)Oc1ccc(C)cc1`, the entry is “inactive”; as for `OC[C@H]1O[C@@H]2O[C@H]3[C@H](O)[C@@H](O)[C@@H](O[C@H]4[C@H](O)[C@@H](O)[C@@H](O[C@H]5[C@H](O)[C@@H](O)[C@@H](O[C@H]6[C@H](O)[C@@H](O)[C@@H](O[C@H]7[C@H](O)[C@@H](O)[C@@H](O[C@H]8[C@H](O)[C@@H](O)[C@@H](O[C@H]1[C@H](O)[C@H]2O)O[C@@H]8CO)O[C@@H]7CO)O[C@@H]6CO)O[C@@H]5CO)O[C@@H]4CO)O[C@@H]3CO`, “inactive”.
On the same count and under the same terms, then `COC(=O)c1cccnc1`, with “inactive”; and `CCCCCCCCCCCC(=O)[O][Sn]([CH2]CCC)([CH2]CCC)[O]C(=O)CCCCCCCCCCC`, with 19.5 µM (active).
As for `NCCCC(N)CC(=O)NCC1NC(=O)C(CO)NC(=O)C(N)CNC(=O)C(C2CCN=C(N)N2)NC(=O)C(=CNC(N)=O)NC1=O` (stereo not drawn) (H-[Dap]S[Dap](ξβ3hOrn)[ΔAla(3-NHCONH2)][X2]; lactam 1-C; configuration not given here), the activity change, negative = inhibition was 0.114% [at 0.91 µM].
For `CCCCCC(N)=O`, the Potency entry was “inactive”.
For the compound `Cc1onc(-c2ccccc2)c1C(=O)Cl`, the Potency result was “inactive”.
On the same count and under the same terms, as for `NC/C=C/C(=O)O`, the entry is “inactive”; as for `CN(C)CCOC(=O)C(c1ccccc1)C1(O)CCCC1` (stereo not given), “inactive”; as for `CCC(C(=O)O)c1ccc(N2Cc3ccccc3C2=O)cc1` (stereo not given), “inactive”.
For the compound `COc1ccc(/C(C)=C/C(=O)O)c(OC)c1`, the Potency entry is “inactive”.
On to `CC12CCC(CC1)C(C)(C)O2`, for which the Potency entry is “inactive”.
As for `CCN(CC)CCNC(=O)c1ccc(N)cc1`, the Potency result was “inactive”.
Consider `C[C@H](N)[C@H](O)c1cccc(O)c1`, for which the Potency result is “inactive”.
The same measure, in the same setting: then `CN1C[C@@H]2C[C@H]1CN2c1cc2c(cc1F)c(=O)c(C(=O)O)cn2C1CC1`, with “inactive”.
Same read-out and setting: then `NS(=O)(=O)c1ccc(C(=O)O)cc1`, with “inactive”; and `COc1cc(C(=O)NCCCCCC(=O)O)cc(OC)c1OC`, with “inactive”.
Same read-out and setting: as for `CCCCCCCCOc1ccc(C(=O)c2ccccc2)c(O)c1`, the entry is “inactive”; as for `CN(C)C/C=C(/c1ccc(Br)cc1)c1cccnc1`, “inactive”; as for `CC(=O)NC(=O)c1ccccc1O`, “inactive”.
For the compound `COc1ccc(CN(CCN(C)C)c2ccccn2)cc1`, the Potency entry is “inactive”.
`CCN(CC)CC1CCCCN1CC(=O)N1c2ccccc2C(=O)Nc2cccnc21` (stereo not given): the Potency result was “inactive”.
`CC1CCN(CCCC(=O)c2ccc(F)cc2)CC1`: the Potency entry is “inactive”.
Same read-out and setting: as for `NS(=O)(=O)c1cc(C(=O)O)cc(N2CCCC2)c1Oc1ccccc1`, the entry is “inactive”; as for `CCCCCCCCCCCCCCCCCC(=O)OCC(O)CO` (stereo not given), “inactive”; as for `C[C@H]1[C@H]2CC[C@H]3[C@@H]4CC=C5C[C@@H](N(C)C)CC[C@]5(C)[C@H]4CC[C@]23CN1C`, “inactive”.
Consider `C=CCN1CCc2nc(N)sc2CC1`, for which the Potency result was “inactive”.
Take `NC(N)=NC(N)=NCCc1ccccc1`: the Potency entry was “inactive”.
On the same count and under the same terms, then `CC(=O)OCC(=O)NCCCOc1cccc(CN2CCCCC2)c1`, with “inactive”; and `O=C(O)CCC(=O)OC[C@@H](NC(=O)C(Cl)Cl)[C@H](O)c1ccc([N+](=O)[O-])cc1`, with “inactive”.
Same read-out and setting: then `Cc1cc(NS(=O)(=O)c2ccc(N)cc2)no1`, with “inactive”; and `O=C(O)CCCCC1CCSS1` (stereo not given), with “inactive”.
Still for that read-out and setting: then `Nc1ncnc2c1ncn2[C@@H]1O[C@H](COP(=O)(O)O)[C@@H](O)[C@H]1O`, with “inactive”; and `CCN(CC)CCNC(=O)c1cc(S(C)(=O)=O)ccc1OC`, with “inactive”.
`CCOC(=O)C(O)c1ccccc1` (stereo not given): the Potency entry is “inactive”.

Test system in the next experiment: not listed separately
The experiment is described as follows: Viability qHTS for spleen associated tyrosine kinase inhibitor (SYKi) naive MV4-11 cells (AID 1963823). As to conditions: MV4-11 AML viability, CellTiter-Glo luminescence, 72 h; series mostly up to 45 µM. Summed up: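 SYKi-naive MV4-11 AML cells, 500 per well, were exposed to library compounds for 72 hr at 37 C, 5% CO2. Viability was then read by CellTiter-Glo luminescence after 10 min at room temperature.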
For the compound `N[C@H]1C(O)O[C@H](CO)[C@@H](O)[C@@H]1O` (stereo not given in full), the Potency entry is “inactive”.
With `O=C(O)CN(CCN(CC(=O)O)CC(=O)O)CCN(CC(=O)O)CC(=O)O`, the Potency entry was “inactive”.
On the same count and under the same terms, then `CCS(=O)(=O)c1ccc(OC)c(C(=O)OC)c1`, with “inactive”; and `Cc1cn([C@H]2C[C@H](F)[C@@H](CO)O2)c(=O)[nH]c1=O`, with “inactive”.
The same measure, in the same setting: then `CCOC(=O)c1ccc(NC(=O)CN2CCCCC2)cc1`, with “inactive”; and `CC(=O)Oc1ccc(C)cc1`, with “inactive”; and `OC[C@H]1O[C@@H]2O[C@H]3[C@H](O)[C@@H](O)[C@@H](O[C@H]4[C@H](O)[C@@H](O)[C@@H](O[C@H]5[C@H](O)[C@@H](O)[C@@H](O[C@H]6[C@H](O)[C@@H](O)[C@@H](O[C@H]7[C@H](O)[C@@H](O)[C@@H](O[C@H]8[C@H](O)[C@@H](O)[C@@H](O[C@H]1[C@H](O)[C@H]2O)O[C@@H]8CO)O[C@@H]7CO)O[C@@H]6CO)O[C@@H]5CO)O[C@@H]4CO)O[C@@H]3CO`, with “inactive”.
The same measure, in the same setting: as for `COC(=O)c1cccnc1`, the entry is “inactive”; as for `CCCCCCCCCCCC(=O)[O][Sn]([CH2]CCC)([CH2]CCC)[O]C(=O)CCCCCCCCCCC`, “inactive”.
As to `NCCCC(N)CC(=O)NCC1NC(=O)C(CO)NC(=O)C(N)CNC(=O)C(C2CCN=C(N)N2)NC(=O)C(=CNC(N)=O)NC1=O` (stereo not drawn) (H-[Dap]S[Dap](ξβ3hOrn)[ΔAla(3-NHCONH2)][X2]; lactam 1-C; configuration not given here), the viability (% of control) is 84.9% [at 0.588 µM].
With `CCCCCC(N)=O`, the Potency result was “inactive”.
Still for that read-out and setting: then `Cc1onc(-c2ccccc2)c1C(=O)Cl`, with “inactive”.
On to `NC/C=C/C(=O)O`, for which the Potency result is “inactive”.
Still for that read-out and setting: then `CN(C)CCOC(=O)C(c1ccccc1)C1(O)CCCC1` (stereo not given), with “inactive”; and `CCC(C(=O)O)c1ccc(N2Cc3ccccc3C2=O)cc1` (stereo not given), with “inactive”; and `COc1ccc(/C(C)=C/C(=O)O)c(OC)c1`, with “inactive”.
Take `CC12CCC(CC1)C(C)(C)O2`: the Potency entry is “inactive”.
Take `CCN(CC)CCNC(=O)c1ccc(N)cc1`: the Potency entry was “inactive”.
On the same count and under the same terms, then `C[C@H](N)[C@H](O)c1cccc(O)c1`, with “inactive”.
Same read-out and setting: as for `CN1C[C@@H]2C[C@H]1CN2c1cc2c(cc1F)c(=O)c(C(=O)O)cn2C1CC1`, the entry is “inactive”; as for `NS(=O)(=O)c1ccc(C(=O)O)cc1`, “inactive”.
Take `COc1cc(C(=O)NCCCCCC(=O)O)cc(OC)c1OC`: the Potency result is “inactive”.
The same measure, in the same setting: as for `CCCCCCCCOc1ccc(C(=O)c2ccccc2)c(O)c1`, the entry is “inactive”; as for `CN(C)C/C=C(/c1ccc(Br)cc1)c1cccnc1`, “inactive”.
Same read-out and setting: as for `CC(=O)NC(=O)c1ccccc1O`, the entry is “inactive”; as for `COc1ccc(CN(CCN(C)C)c2ccccn2)cc1`, 16.8 µM (active); as for `CCN(CC)CC1CCCCN1CC(=O)N1c2ccccc2C(=O)Nc2cccnc21` (stereo not given), “inactive”.
Turning to `CC1CCN(CCCC(=O)c2ccc(F)cc2)CC1`, the Potency result was “inactive”.
As for `NS(=O)(=O)c1cc(C(=O)O)cc(N2CCCC2)c1Oc1ccccc1`, the Potency entry is “inactive”.
Take `CCCCCCCCCCCCCCCCCC(=O)OCC(O)CO` (stereo not given): the Potency result is “inactive”.
Same read-out and setting: then `C[C@H]1[C@H]2CC[C@H]3[C@@H]4CC=C5C[C@@H](N(C)C)CC[C@]5(C)[C@H]4CC[C@]23CN1C`, with “inactive”; and `C=CCN1CCc2nc(N)sc2CC1`, with “inactive”.
Still for that read-out and setting: then `NC(N)=NC(N)=NCCc1ccccc1`, with 11.8 µM (active); and `CC(=O)OCC(=O)NCCCOc1cccc(CN2CCCCC2)c1`, with “inactive”; and `O=C(O)CCC(=O)OC[C@@H](NC(=O)C(Cl)Cl)[C@H](O)c1ccc([N+](=O)[O-])cc1`, with “inactive”.
Still for that read-out and setting: then `Cc1cc(NS(=O)(=O)c2ccc(N)cc2)no1`, with “inactive”; and `O=C(O)CCCCC1CCSS1` (stereo not given), with “inactive”; and `Nc1ncnc2c1ncn2[C@@H]1O[C@H](COP(=O)(O)O)[C@@H](O)[C@H]1O`, with “inactive”.
In the case of `CCN(CC)CCNC(=O)c1cc(S(C)(=O)=O)ccc1OC`, the Potency result was “inactive”.
The same measure, in the same setting: then `CCOC(=O)C(O)c1ccccc1` (stereo not given), with “inactive”.
